Test results taken from PubChem BioAssay AID1117319 (Southern Research Institute, 2015).
Values joined by “and” are separate entries in the source; they are usually repeats but may differ in a detail not shown here. Equal entries are not always repeated. Hit rate of the full screen: of about 260,000 compounds, about 1,500 (0.58%) were called active. Roughly 5% stayed inconclusive and do not appear here.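 How the source made its calls: active means inhibition above a set limit at one or more doses, reproduced on every date tested; inconclusive means results disagree between test dates, or hit never tested in dose response; inactive means the rest.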 Only a sample is shown. Measured potencies and affinities stand elsewhere.

Biological target: Virion infectivity factor (Human immunodeficiency virus type 1 group M subtype B (isolate BH10)) + Virion infectivity factor (Human immunodeficiency virus type 1 group M subtype B (isolate BRU/LAI)) + Virion infectivity factor (Human immunodeficiency virus type 1 group M subtype B (isolate PCV12)) + Virion infectivity factor (Human immunodeficiency virus type 1 group M subtype B (isolate HXB2)) + DNA dC->dU-editing enzyme APOBEC-3G (Homo sapiens) (UniProt P69720+P69721+P69722+P69723+Q9HC16)
Test: HIV-1 Vif–A3G interaction blockers – biochemical, TR-FRET, GST-Vif 1-94, biotin-A3G peptide, dose response retest, primary screen (AID 1117319);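 further: Vif residues 1-94 fused to GST binding biotinylated APOBEC3G peptide 110-148; 0% = full assay without inhibitor and 100% = GST in place of GST-Vif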
Conditions: TR-FRET GST-Vif / biotin-A3G peptide binding; active compounds read high

inhibition, inactive:
O=C(CSc1nnc(-c2cnccn2)n1Cc1ccco1)c1ccc2ccccc2c1 4.99%, CCn1cc(C(=O)NCc2ccc3c(c2)OCO3)c(=O)c2cc(S(=O)(=O)N3CCOCC3)ccc21 -9.22% and 8.82%, CCOc1ccc(C=NN2CCCCCC2)cc1OCC -8.05%, CCCCC12CN3CC(C)(CN(C1)C31C(=O)N(C)c3ccc(C)cc31)C2=O (stereo not drawn) 3.69%, N#Cc1cccnc1Nc1ccc(Cl)cc1 8.98%, CN(C(=O)COC(=O)c1ccc(Cl)cc1N)C1CCS(=O)(=O)C1 (stereo not drawn) -4.2%, OCCC1CN(Cc2ccccc2-c2ccco2)CCN1Cc1ccccc1 (stereo not drawn) 15.2%, COc1cc(C2CC(=O)N3CN(Cc4ccco4)CSC3=C2C#N)ccc1OCc1ccccc1 (stereo not drawn) 24.2%, N#CC1=C2SCN(Cc3ccco3)CN2C(=O)CC1c1cccc2ccccc12 (stereo not drawn) 16%, O=C(CN(Cc1ccc(F)cc1)C(=O)CNS(=O)(=O)c1ccccc1)NCC1CCCO1 (stereo not drawn) 2.58%, O=C(OCCN1C(=O)c2ccccc2C1=O)c1cc(S(=O)(=O)N2CCOCC2)ccc1F -0.69%, CC1=C(C(=O)OC2CCCCC2)C(c2ccccc2Br)NC(=O)N1 (stereo not drawn) -6.38%, CNC(=S)Nc1ccccc1-c1ccccc1 -7.68%, CNc1cccc2c1C(=O)c1ccccc1C2=O 7.57%, CCCCOc1ccc(C(=O)NN2C(=O)NC3(CCCCC3)C2=O)cc1OC 2.72%, CC[C@@H](C(=O)n1nc(C)cc1C)[C@H](NS(=O)(=O)c1ccc(C)cc1)c1ccccc1 -0.92%, CCNC(=O)CSc1nnc(-c2cccc(S(=O)(=O)N3CCOCC3)c2)o1 4.88%, O=C(c1cc(COc2ccc(F)cc2Cl)on1)N1CCCC(c2ccccc2)C1 (stereo not drawn) 2.73%, Cn1c(=O)[nH]c(=O)c2c1nc(N1CCOCC1)n2CCSc1nc2ccccc2[nH]1 2.63%, CC1(C)Cc2nc3sc4c(=O)n(CC(=O)NCc5ccco5)cnc4c3cc2CO1 2.08%, CC1(C)Cc2nc3sc4c(SCC(=O)NCc5ccccc5)ncnc4c3cc2CO1 -70.1% and -107%, CC1(C)NC(=O)N(CNc2cc(Cl)ccc2Cl)C1=O 20.3%, CCCn1c(SCC(=O)NC)nnc1C(C)C 6.34%, N#Cc1cccc(NC(=O)Cc2ccsc2)c1 5.18%, N#CC1CN(C(c2ccccc2)c2ccccc2)C1 -4.6%, CCOc1ccc(NC(c2ccccc2)P(=O)(OC)OC)cc1 (stereo not drawn) 5.04%, CCOc1ccc(N(CC(=O)OC)S(=O)(=O)c2c(C)noc2C)cc1 -1.15%, CCOc1ccc(N(CC(=O)NC(C)CC)S(=O)(=O)c2c(C)noc2C)cc1 (stereo not drawn) -0.89%, COC(=O)C1CCN(C(=O)Nc2ccccc2)CC1 0.21%, COc1cccc(-c2cc(C(F)(F)F)n3nc(N)nc3n2)c1 32.2%, COc1cccc(-c2cc3nc4c(c(N5CCC6(CC5)OCCO6)n3n2)CCCC4)c1 -6.69%, COc1ccc(N2CCN(CCNC(=O)Nc3ccc(C)c(Cl)c3)CC2)cc1 0.91%, CCCN(CC(=O)Nc1cccc(S(N)(=O)=O)c1)CC(=O)Nc1ccc(F)c(F)c1F 9.36%, CN(Cc1cnc2nc(N)nc(N)c2n1)c1ccc(C(=O)NC(CCC(=O)O)C(=O)O)c2ccccc12 (stereo not drawn) 4.59%, CN(Cc1cnc2nc(N)nc(N)c2n1)c1ccc(C(=O)NC(CCC(=O)O)C(=O)O)cc1C(F)(F)F (stereo not drawn) 4.16%, OCCNC(=S)Nc1ccc(Cl)c(Cl)c1 1.22%, COc1ccc(OC)c(C2CC(=O)N3CN(c4ccc(C)c(Cl)c4)CSC3=C2C#N)c1 (stereo not drawn) 6.54%, COc1ccc(C2CC(=O)N3CN(c4ccc(C)c(Cl)c4)CSC3=C2C#N)cc1OC (stereo not drawn) 13%, C=CC1=CCN(S(=O)C(C)(C)C)[C@@H]1CCO (stereo partly drawn) -5.14%, O=C(NNS(=O)(=O)c1ccccc1)c1ccc(O)cc1 12.2%, C=CCN(C(=O)c1ccccn1)C(C(=O)NCc1ccccc1)c1ccccc1F (stereo not drawn) 6.79%, CCOC(=O)C1CCN(C(c2ccc(OC)c(OC)c2)c2sc3nc(C)nn3c2O)CC1 (stereo not drawn) -0.48%, Cc1nc2sc(C(c3cccs3)N3CCC(C(N)=O)CC3)c(O)n2n1 (stereo not drawn) 4.3%, COc1ccccc1/C=C/C=N/NC(=O)c1ccco1 -2.59%, COC(=O)c1cc(CSc2nc3ccccc3[nH]2)oc1C -2.28%, CCCN(CCC)C(=O)c1ccc2c(c1)OCO2 14.8%, CCN(C(=O)CCS(=O)(=O)c1ccc(Br)cc1)c1ccc2c(c1)OCO2 27.3%, COc1ccc(S(=O)(=O)NCC(=O)NCc2cc(=O)n(C)c(=O)n2C)cc1 -1.92%, O=c1[nH]c2ccccc2n2c(-c3ccncc3)nnc12 4.55%, O=c1[nH]c2ccccc2n2c(C(F)(F)F)nnc12 -5.29%, Cc1sc(N(C(=O)CCc2ccccc2)c2ccc(C(=O)O)cc2)nc1-c1ccccc1 -5.7%, COc1ccc(C(=O)NCCS(=O)(=O)NC2CCCC2)cc1 -8.13%, CC(=O)Cn1c(=O)oc2ccccc21 0.93%, CCOC(=O)c1c(C)[nH]c(C(=O)Cn2c(=O)oc3ccccc32)c1C -6.81%, Cc1ccccc1CS(=O)(=O)Cc1ccc(C(=O)NCCCN2CC(C)CC(C)C2)o1 (stereo not drawn) 28%, Cc1ccc(S(=O)(=O)NCCSCc2ccco2)cc1 -0.39%, COc1ccc(S(=O)(=O)NCCSCc2ccco2)cc1 24%, O=C1NC[C@@H](Cc2cccc3ccccc23)N(CC2CCCCC2)C1=O 5.43%, COc1ccc(/C=C2\C(=O)NCC(=O)N2Cc2ccccc2)cc1 -2.05%, CC1=CC(=O)C=C(C)C1=NOS(=O)(=O)c1ccccc1 9.66%, CC1=C/C(=N\OS(=O)(=O)c2ccccc2)C(C)=CC1=O 19.9%, Cc1cccc(NS(=O)(=O)c2nnc(NC(=O)CC(C)C)s2)c1 -2.78%, CCCn1c(C)cc(-c2csc(N)n2)c1C 11.8%, C=CCn1c(C)cc(-c2csc(NCC)n2)c1C 32.5%, COc1ccc(N2C3=C(CC4=C2CC(C)(C)CC4=O)C(=O)CC(C)(C)C3)cc1 24.6% and 5.22%, COc1ccc(-n2ccc(=O)c3c2CCCC3=O)cc1 9%, Nc1cc(=O)[nH]c(SCc2ccc(Cl)cc2Cl)n1 -1%, CCN(CC(=O)Nc1ccccc1C(F)(F)F)C(=O)Cn1c(=O)cnc2ccccc21 -3.46%, Cc1nc2sc3c(c2c(=O)o1)CCC3 11.5%, O=c1[nH]c2sc3c(c2c2nncn12)CCCC3 24.3%, Cc1cccnc1NC(=O)c1ccc(S(=O)(=O)N2CCCCCC2)cc1 -2.42%, Cc1ccc(CN2CCC[C@]3(N[C@H](c4ccc(C(F)(F)F)cc4)[C@@H]4C(=O)N(Cc5ccccc5)C(=O)[C@@H]43)C2=O)cc1 5.48%, CCn1c2ccccc2c2nc3cc(S(=O)(=O)N4CCOCC4)ccc3nc21 2.64%, Nc1nc2cc(S(=O)(=O)N3CCOCC3)ccc2o1 -2.39%, O=C(OCn1nnc2ccccc2c1=O)c1cccnc1Cl 0.6%, COc1nc(NCCC2=CCCCC2)nc(OC)n1 -1.44%, CCOC(=O)N1CCN(C(=O)c2cc(C)no2)CC1 -3.25%, CC(=O)N/C(=C\c1ccccc1)C(=O)OCC(=O)N(CC(C)C)c1c(N)n(Cc2ccccc2)c(=O)[nH]c1=O 4.02%, O=C(COC(=O)c1cccc([N+](=O)[O-])c1)Nc1ncc(Br)s1 1.23%, CC(C)CC(=O)Nc1ncc([N+](=O)[O-])s1 8.92%, Cc1csc(NC(=O)CSc2nncn2C)n1 7.24%, COc1ccc(C(=O)OCC(=O)Nc2ncc([N+](=O)[O-])s2)cc1OC 5.33%, C=CCn1c(SCC(=O)NCc2ccc3c(c2)OCO3)nc2scc(-c3ccccc3)c2c1=O -40.6%, Cc1ccsc1C(=O)Nc1nc2ccccc2[nH]1 -12.8%, COc1ccc(NC(=O)C2(c3ccc(NC(=O)c4ccc(OC)c(OC)c4)cc3)CCCC2)cc1 0.05%, O=C(Nc1ccc(Br)cn1)C1CCCN1S(=O)(=O)c1ccccc1 (stereo not drawn) 4.08%, CC1=CCC2C(=O)N(c3nc4ccccc4n3C)C(=O)C2C1 (stereo not drawn) 24.7%, Cc1cccc(N2C(=O)CC(N(O)c3ccccc3)C2=O)c1 (stereo not drawn) 3.45%, O=C(/C=C/c1cccs1)N1CCN(c2ccc(F)cc2)CC1 3.81%, O=C(/C=C/c1cccs1)N1CCN(c2ccccc2)CC1 -0.91%, COC(=O)CC1C(=O)NCCN1C(=S)NC(=O)c1ccccc1[N+](=O)[O-] (stereo not drawn) 13.4%, COc1ccc2c(c1)c(=O)oc1cc(OCC(=O)NC3CC3)ccc12 -2.02%, COc1ccc2c(c1)c(=O)oc1cc(OCC(=O)N3CCCC(C)C3)ccc12 (stereo not drawn) -1.48%
